Source: PubChem BioAssay (National Center for Advancing Translational Sciences (NCATS))
Shown are actives, neighbours in structure and some others; about 6.6% of the full set was active somewhere.
HepG2 viability – HepG2 cytotoxicity, counter-screen for TGF-b inhibitors; HepG2 CAGA-GFP viability, ATP luminescence, 18 h; Potency, µM (top dose mostly 46.1 µM), without a hit: at the top dose activity change, negative = cytotoxicity, usual class: cytotoxic; 410,000 tested, 0.76% active; AID 588856
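CellTiter-Glo luminescence gave cytotoxicity after 18 hours at 37 degrees C. The cells were HepG2 CAGA-GFP in 1% FBS DMEM, stimulated with 500 pg/mL TGF-beta after compound addition. %Activity was normalised to no-cell wells (complete cell-killing) and DMSO (no toxicity), and curves were fitted and classified.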
HT1080 IDH1KD tx – toxicity to HT-1080 IDH1 knockdown cells (counter line) | HT-1080 IDH1 knockdown viability, ATP luminescence, 48 h | Potency, µM (doses to about 46.1 µM), inactives show at the top dose activity, negative = toxicity, usual class: cytotoxic | 360,000 tested, 2% active | AID 686971;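 also: 0% = DMSO wells and -100% = cell-free medium wells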
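CellTiter-Glo luminescence after 48 h compound exposure at 37 degrees C of IDH1-knockdown HT-1080 cells in 5% FBS RPMI. %Activity scaled between DMSO wells and cell-free media wells, with curves fitted and assigned curve classes.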
KB-V1 MDR tox – kills drug-selected multidrug resistant KB-V1 cells | KB-V1 MDR cells viability, CellTiter-Glo, 72 h | AID 1347076 | Potency, µM (highest dose often 46.1 µM), most hits filed as cytotoxic | 400,000 tested, 3.4% active; also: % is scaled to controls: 0 for no effect and ±100 for the full control effect; nearly all actives have a fitted effect of over 60% in size
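qHTS viability screen in drug-selected KB-V1 MDR cells: 72 h compound treatment at 37 degrees C, ATP luminescence end point.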
HT1080NT lethal – kills 2HG-producing HT-1080-NT fibrosarcoma cells | HT-1080-NT fibrosarcoma viability, CellTiter-Glo ATP luminescence, 48 h | Potency, µM (top dose mostly 46.1 µM), for the others: at the highest dose activity, negative = less viability, actives largely listed as cytotoxic | 360,000 tested, 1.6% active | AID 686970;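 also: NT is the 2HG producing partner of a matched IDH1 knockdown line; 0% = DMSO-treated cells and -100% = media-only wells without cells; nearly all actives have a fitted effect of over 55% in size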
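750 cells/well, RPMI + 5% FBS; 2 h settle, compound pin-transfer, 48 h at 37 degrees C. CellTiter-Glo 10 min RT, luminescence. Normalized to DMSO and media-only wells.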
TGFb inhibitor – inhibitors of TGF-b signaling. HepG2 CAGA-GFP TGF-b/SMAD3 reporter, GFP fluorescence, 18 h; TGF-beta stimulated, 500 pg/mL final. Potency, µM (titrated, usually from 46.1 µM), for inactives: top-dose activity, negative = inhibition, hits mostly inhibitors. 410,000 tested, 1.2% active; also: % is scaled to controls: 0 for no effect and ±100 for the full control effect; nearly all actives have a fitted effect of over 65% in size
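GFP signal (ex488/em500-530) from TGF-beta-stimulated HEPG2 CAGA-GFP cells, 500 pg/mL final, 18 h at 37 degrees C in DMEM plus 1% FBS, normalized to unstimulated and DMSO-stimulated controls.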
KB-3-1 cytotox – KB-3-1 parental cell cytotoxicity. Potency, µM (highest dose often 46.1 µM), most hits filed as cytotoxic. KB-3-1 viability, CellTiter-Glo ATP luminescence, 72 h. AID 1347075. 400,000 tested, 1.4% active; also: % is scaled to controls: 0 for no effect and ±100 for the full control effect; nearly all actives have a fitted effect of over 60% in size
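Multi-concentration cytotoxicity screen in KB-3-1 cells grown in DMEM lacking phenol red with 10% FBS. After 72 h at 37 °C with compound, ATP-dependent luminescence was recorded.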
* marks the source's active call; other numbers are inactive results; i = inactive; ? = inconclusive; . = no result given. Calls follow the shape of the dose curve; as a rule, active = well fitted curve in the direction sought with a large enough effect; inconclusive = small, poorly fitted or top-dose-only effect, or another doubt; inactive = no such curve, though single readings can be large; an effect the other way counts as inactive or inconclusive. Potency is read from the fitted curve at half-maximal effect.

SMILES | HepG2 viability | HT1080 IDH1KD tx | KB-V1 MDR tox | HT1080NT lethal | TGFb inhibitor | KB-3-1 cytotox
O=c1c2cc(NC(=S)NCCN3CCCCCC3)ccc2nc2n1CCCCC2 | -1% | -3% | i | -3% | -1% | i
COCCn1c(SCC(=O)Nc2cccc(C)c2C)nc2c(oc3ccccc32)c1=O | 3% | . | i | . | ? | i
CCc1cc(C(=O)N2CCCC(C(=O)c3cccc4ccccc34)C2)n(C)n1 (centres undefined) | -24% | -18% | 5.2µM* | -5% | -10% | 21µM*
Cc1nn(Cc2ccc(F)cc2)c(C)c1NC(=O)c1nn(C)cc1Cl | 3% | 0% | 9.2µM* | -13% | -1% | i
CCc1ccc(Nc2nc3ccccc3nc2NS(=O)(=O)c2ccccc2)cc1 | -42% | . | 18µM* | . | ? | ?
Cn1cc(CN2CCCC(CO)(Cc3ccccc3)C2)c2ccccc21 (centres undefined) | 1% | ? | i | ? | 18% | i
O=C1C=C(NCc2ccccc2)c2ccccc2C1=O | -109% | 4.6µM* | ? | 3.7µM* | ? | ?
N#Cc1ccc(OC(=O)C2CCN(C3=NS(=O)(=O)c4ccccc43)CC2)cc1 | 2% | 13% | i | 1% | 5% | i
Cc1ccc2[nH]c(=O)c(CN(Cc3ccco3)C(=O)c3ccncc3)cc2c1 | -4% | ? | ? | ? | 2% | 12µM*
O=C1/C(=C/c2cccc([N+](=O)[O-])c2)CCc2ccccc21 | -38% | ? | 16µM* | ? | ? | ?
CCOc1ccc(N(CC(=O)NCc2ccc(F)cc2)C(=O)c2ccco2)cc1 | -24% | -12% | 16µM* | -14% | 1% | i
N=c1n(Cc2ccc(Cl)cc2)c2ccccc2n1CC(O)COc1ccccc1 (centres undefined) | -167% | 15µM* | ? | 21µM* | ? | ?
O=C(Cn1nc(-c2ccc(Cl)cc2)ccc1=O)N1CCN(c2ccccc2)CC1 | 1% | -14% | 21µM* | -4% | -27% | i
COc1ccc(C2NCCc3c2[nH]c2ccccc32)cc1CN1CCc2cc(OC)c(OC)cc2C1C (centres undefined) | -44% | ? | i | 18µM* | -17% | i
O=C(Nc1ccccc1)c1cc(C2CCCN(C(=O)C3CC3)C2)on1 (centres undefined) | 8.9µM* | 0% | i | -45% | 1% | i
NC(=O)c1ccc(NC(=O)COC(=O)c2c[nH]c3ccccc23)cc1 | -8% | ? | i | -19% | 17% | i
CCCc1cc2c(cc1NC(=O)c1ccccc1F)OCO2 | 32% | 15% | i | 7% | 28% | i
CCCN(CCC)C(=O)c1nn(C)c2c1CSc1ccccc1-2 | -30% | . | . | . | ? | .
COC(=O)c1ccccc1NC(=O)Cn1c(-c2nonc2N)nc2ccccc21 | -2% | 0.32µM* | ? | 0.71µM* | -22% | 0.63µM*
CC(=O)n1cc(N(C(=O)CCl)c2ccccc2)c2ccccc21 | 7.1µM* | 2.6µM* | ? | 2.6µM* | 7.1µM* | ?
COc1ccc(C(=O)Nc2cccc(C(=O)OCc3cc(=O)n4nc(C5CC5)sc4n3)c2)cc1 | -32% | . | ? | . | -3% | i
CCOC(=O)C(CC)Sc1nnc2n1C(C)(C)Cc1ccccc1-2 (centres undefined) | -9% | 12% | 16µM* | 19% | 0% | i
CCc1ccc(/C=C/C(=O)c2cc(Br)ccc(=O)c2O)cc1 | -76% | ? | 10µM* | 21µM* | ? | ?
Cc1cc(C)n2nc(SCC(=O)Nc3cccc(C(F)(F)F)c3)nc2n1 | -37% | . | 21µM* | . | -17% | ?
COc1ccccc1CNC(=O)C/C(C)=N/NC(=O)COc1ccc(C)cc1Br | -1% | -14% | i | ? | -25% | 23µM*
SMILES | HepG2 viability | HT1080 IDH1KD tx | KB-V1 MDR tox | HT1080NT lethal | TGFb inhibitor | KB-3-1 cytotox
CCn1c(C(=O)Nc2ccc(C)cc2C)cc2sc(Cl)cc21 | -3% | . | i | . | 9% | i
O=C(Nc1nc2c(s1)CCCC2)c1ccc2ncsc2c1 | -26% | -3% | i | ? | -18% | i
COC(=O)c1ccc(Nc2ncnc3c2cnn3-c2ccccc2)cc1 | -3% | . | . | . | -2% | .
CCC1=[N+](CC(=O)c2ccc(Br)cc2)CCn2c(C)ccc21 | -36% | -7% | ? | -9% | -14% | ?
COC(=O)c1ccccc1-c1c2ccc(=N)cc-2oc2cc(N)ccc12 | -27% | 10µM* | i | 6.5µM* | -97% | 1.3µM*
CC1(C(=O)Nc2cccnc2)Cc2c(-c3cccc(C(F)(F)F)c3)ccnc2O1 (centres undefined) | -39% | -3% | i | 0% | ? | i
CCn1c(=O)c(C)nn2c3ccccc3nc12 | 0% | 12% | ? | -1% | 3% | i
Cc1ccc(-c2nc(N/N=C/c3cccc([N+](=O)[O-])c3)c3ccccc3n2)cc1 | -19% | 11% | i | -2% | -2% | i
COc1ccc(CNC(=O)c2nc(Cn3nc(C)c(Br)c3C)no2)cc1OC | -19% | . | i | . | -10% | i
O=C(NCCc1c[nH]c2ccccc12)c1ccc2c(c1)OCO2 | -7% | -7% | i | -17% | 18% | i
Cc1nc(C(F)(F)F)ccc1C(=O)N1CCCC(C)(C(=O)O)C1 (centres undefined) | -8% | 22% | i | 3% | 7% | i
CN(C)c1ccc(/C=C/C(=O)c2ccc(O)cc2)cc1 | -13% | 1% | i | -14% | 61% | ?
O=S(=O)(c1ccccc1)c1cnc(-c2cccnc2)nc1-c1ccccc1 | 9% | 1% | 8.2µM* | 6% | -3% | i
CC1C/C(=C/c2ccncc2)C(=O)/C(=C/c2ccncc2)C1 (centres undefined) | 5.6µM* | 3.7µM* | i | ? | 5.6µM* | ?
CCN1C(=O)[C@@H]2[C@@H]3CN(S(=O)(=O)c4ccc(C)cc4)[C@@H](c4ccccc4)[C@@H]3C(=O)C[C@@H]2C1=O | -20% | 19% | i | 16% | -8% | i
C[n+]1ccnc2cc(Cl)ccc21 | 1.4µM* | . | 5.8µM* | . | 1.1µM* | 4.1µM*
COc1ccc(S(=O)(=O)N[C@@H](C)C(=O)OCC(=O)Nc2cc3oc4ccccc4c3cc2OC)cc1 | 4% | 2% | i | 4% | -2% | i
OCCC1CN(Cc2nc(-c3ccccc3)cs2)CCN1Cc1ccc(F)cc1 (centres undefined) | 8% | -17% | 9.2µM* | -23% | 26% | ?
